# Shown are actives, neighbours in structure and some others; about 2.9% of the full set was active somewhere.
# PAFAH1B2 FP inh – PAFAH1B2 (human) inhibition; P68402; recombinant PAFAH1B2, FP-rhodamine activity probe, fluorescence polarization; inhibition, % at 3.39 µM; 340,000 compounds, 1.2% hits;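 active = inhibition above the mean of all tested compounds plus 3 SD, cut at about 24% in these data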
# LYPLA1 counter – LYPLA1 (human) inhibition in PME1 counter-screen; O75608; recombinant LYPLA1, FP-Rh probe fluorescence polarization; inhibition, % at 5.9 µM; 320,000 compounds, 0.16% hits;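 active = inhibition above the mean of all tested compounds plus 3 SD, set per campaign, cut at about 14% in these data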;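 also: inhibitors block serine hydrolase probe labeling of LYPLA1 so polarization falls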
# LYPLA2 inh – counter-screen for PME1 inhibitors: inhibitors of human LYPLA2 | recombinant LYPLA2, FP-Rh probe fluorescence polarization | O95372 | 320,000 compounds, 0.38% hits | AID 2177 | inhibition, % at 5.9 µM;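 active = inhibition above the screen-wide mean plus 3 SD, limit set per campaign, cut at about 26% in these data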
# Target sequence (O95372 whole entry, looked up): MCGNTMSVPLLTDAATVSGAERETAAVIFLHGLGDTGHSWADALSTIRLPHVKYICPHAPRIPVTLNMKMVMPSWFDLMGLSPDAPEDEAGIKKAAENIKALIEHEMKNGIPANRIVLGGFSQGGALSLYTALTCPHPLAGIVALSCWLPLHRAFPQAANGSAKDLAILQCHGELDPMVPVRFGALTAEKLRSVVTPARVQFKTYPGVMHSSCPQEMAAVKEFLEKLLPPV
# PAFAH2 inh – inhibitors of human PAFAH2. Q99487. recombinant PAFAH2, FP-rhodamine activity probe, fluorescence polarization. inhibition, % at 3.39 µM. 340,000 compounds, 0.99% hits. AID 492956;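 active = inhibition above the mean over all tested compounds plus 3 SD, cut at about 30% in these data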;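 also: inhibitors block probe labeling of enzyme so polarization drops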
# PAFAH1B3 inh – blocks human PAF acetylhydrolase 1B catalytic subunit 3. Q15102. inhibition, % at 3.39 µM. recombinant PAFAH1B3, FP-rhodamine probe, fluorescence polarization. AID 492972. 340,000 compounds, 0.28% hits;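 active = inhibition above the screen-wide average of all tested compounds plus 3 SD, cut at about 25% in these data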
# pPAFAH inh – inhibitors of human plasma PAF acetylhydrolase (pPAFAH). Q13093. AID 463082. inhibition, % at 3.39 µM. 330,000 compounds, 1.5% hits. recombinant pPAFAH, FP-rhodamine probe fluorescence polarization;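 active = inhibition above the mean inhibition across the screen plus 3 SD, cut at about 25% in these data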;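 also: inhibitors block binding of the rhodamine activity-based probe so polarization drops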
# Target sequence (Q13093 whole entry, looked up): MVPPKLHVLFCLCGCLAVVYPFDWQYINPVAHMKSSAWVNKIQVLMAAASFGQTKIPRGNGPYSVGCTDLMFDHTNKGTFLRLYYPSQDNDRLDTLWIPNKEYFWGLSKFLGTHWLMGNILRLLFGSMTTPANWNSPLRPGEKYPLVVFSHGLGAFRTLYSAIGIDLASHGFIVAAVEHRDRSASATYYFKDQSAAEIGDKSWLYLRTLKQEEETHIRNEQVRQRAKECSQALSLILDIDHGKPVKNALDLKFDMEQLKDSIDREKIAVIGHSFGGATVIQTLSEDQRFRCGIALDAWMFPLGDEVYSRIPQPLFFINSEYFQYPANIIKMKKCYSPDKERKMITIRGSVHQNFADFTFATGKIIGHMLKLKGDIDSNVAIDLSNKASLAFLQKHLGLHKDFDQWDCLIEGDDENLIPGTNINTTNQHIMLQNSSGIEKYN
# LYPLA2 confirm – LYPLA2 (human) inhibition, confirmation counter-screen; shares compounds with LYPLA2 inh; recombinant LYPLA2, FP-Rh probe fluorescence polarization; inhibition, % at 5.9 µM; 1,100 compounds, 72% hits; AID 2232;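 active = mean inhibition across replicates above the hit cutoff set in the primary screen, cut at about 26% in these data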;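 also: blocked labeling of the enzyme by serine hydrolase FP-Rh probe lowers polarization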
# LYPLA2 ABPP – inhibitors of human LYPLA2. 150 compounds, 30% hits. AID 652029. shares compounds with LYPLA2 inh. rhLYPLA2 in mouse brain proteome, gel ABPP FP-Rh. inhibition, % at 20 µM;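 active = inhibition of LYPLA2 enzyme probe labeling above about 50%, limit read from the data; inactive = inhibition below that limit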;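 also: loss of FP-Rh probe labeling of the LYPLA2 gel band measured as band density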
# Hits are given with their value; i = inactive; nt = not tested or not shown.
SMILES,PAFAH1B2 FP inh,LYPLA1 counter,LYPLA2 inh,PAFAH2 inh,PAFAH1B3 inh,pPAFAH inh,LYPLA2 confirm,others
Cc1ccc(NC(=O)c2ccc(=O)[nH]n2)cc1C,i,i,i,i,i,i,nt,
Cc1ccccc1SCC(=O)N1CCN(c2ccc(C(F)(F)F)cn2)CC1,i,i,27.6,i,i,i,36.3,
C#CCOCCOCCOCCNc1nc(N2CCN(C(=O)CCCCCCCCCCNC(=O)[C@H]([C@@H](C)CC)n3cc(CCCCCN)nn3)CC2)nc(N2CCN(C(=O)CCCCCCCCCCNC(=O)[C@H]([C@@H](C)CC)n3cc(CCCCN=C(N)N)nn3)CC2)n1,i,i,57,i,i,i,56,
CCOC(=O)/C(=C\C=C\N1CCOCC1)C(C)=O,i,i,i,i,i,i,nt,
O=[N+]([O-])c1cccnc1SCc1c(F)cccc1Cl,i,i,32.3,i,i,i,37.7,
CN(C(=O)COc1ccc([N+](=O)[O-])cc1)C1CCS(=O)(=O)C1 (stereo unspecified),nt,i,30.7,nt,nt,i,i,
O=C(NCc1ccccn1)c1ccc(OC2CCN(Cc3cccs3)CC2)cc1,i,i,28.0,i,i,i,i,
COc1ccc(NC(=O)CSc2nnc(C)c3ccccc23)cc1,i,i,31.7,i,i,i,i,
Cc1ccc(-n2cnn(-c3ccc([N+](=O)[O-])cc3[N+](=O)[O-])c2=O)cc1,i,i,55.1,i,i,i,56.2,LYPLA2 ABPP=i
Cc1cc(NC(=O)CCCN2C(=O)/C(=C\c3cccs3)SC2=S)no1,i,i,i,i,i,i,nt,
Cc1cccc(NC(=O)CN2C(=O)S/C(=C\c3ccc(-c4cccc(C(=O)O)c4C)o3)C2=O)c1,nt,i,29,nt,nt,i,35,
Cc1cc(C)c2oc(C(=O)N3CCN(C)CC3)cc(=O)c2c1,i,i,i,i,i,i,nt,
O=C(Cc1ccc(Br)c2ccccc12)N/N=C/c1ccccn1,i,i,i,i,i,i,nt,
CCN1C(=O)S/C(=C/c2ccc(Oc3ccc([N+](=O)[O-])cn3)c(OC)c2)C1=O,i,i,32,i,i,i,41,
COc1ccc(C2NS(=O)(=O)N=C2N)cc1 (stereo unspecified),i,i,32.1,i,i,i,i,
O=C(N/N=C/c1cccc(O)c1)c1ccc(NC(=O)C2CCCCC2)cc1,i,nt,nt,i,i,nt,nt,
Cc1ccc(NC(=O)COC(=O)c2ccc3c(c2)OCO3)c(C)c1,i,i,i,i,i,i,nt,
CC/C(=N/NC(=O)c1ccc(Br)cc1)c1ccc(OCCN2CCOCC2)cc1,i,i,i,i,i,i,nt,
Cc1c(NC(=O)c2ncn[nH]2)cccc1-c1nc2ccccc2s1,i,i,i,i,i,i,nt,
COc1ccc(/C=C2\SC(=O)N(CC(=O)Nc3ccc(F)cc3)C2=O)cc1O,i,i,49,i,i,i,54,LYPLA2 ABPP=50
CC(C)CNC(=O)c1cccc(NC(=O)COc2ccc([N+](=O)[O-])cc2)c1,i,i,i,i,i,i,nt,
C=CC[n+]1c(-c2ccc(Cl)cc2Cl)csc1Nc1c(C)n(C)n(-c2ccccc2)c1=O,i,i,i,i,i,i,nt,
Nc1nc(NCc2cccs2)nn1-c1ccccc1,i,i,i,i,i,i,nt,
CC1=C(c2ccccc2)C(=S)NC(C)(C)C1,i,i,i,i,i,i,nt,
COc1ccccc1N(CC(=O)NC1CC2CCC1C2)S(=O)(=O)c1ccc(C)cc1 (stereo unspecified),i,i,i,i,i,i,nt,
SMILES,PAFAH1B2 FP inh,LYPLA1 counter,LYPLA2 inh,PAFAH2 inh,PAFAH1B3 inh,pPAFAH inh,LYPLA2 confirm,others
CCCNC(=O)c1ccc(N2CCC3(CC2)CC(c2ccccc2)=NO3)c([N+](=O)[O-])c1,i,i,28.0,i,i,i,i,
CC(NS(=O)(=O)c1ccc2c(c1)C(C)(C)C(=O)N2C)c1ccccc1 (stereo unspecified),i,i,i,i,i,i,nt,
Oc1ccc(Cl)cc1C1=Nc2ccccc2N=C(c2ccco2)C1,i,i,i,i,i,i,nt,
Cn1c(SCC(=O)Nc2ccc3cn[nH]c3c2)nnc1-c1cccs1,i,i,28.7,i,i,i,i,
COCc1ccc(C(=O)OC(C)C(=O)Nc2c(C)n(C)n(-c3ccccc3)c2=O)cc1 (stereo unspecified),i,i,i,i,i,i,nt,
O=C(c1ccco1)N1CCN(C(=S)Nc2cccc([N+](=O)[O-])c2)CC1,i,i,50,i,i,i,62,LYPLA2 ABPP=i
COc1ccc(NS(=O)(=O)c2ccc(C)c(NC(=O)C3CCCO3)c2)cc1 (stereo unspecified),i,i,i,i,i,i,nt,
COc1ccc(OC)c(-c2cc(C(=O)Nc3c(C)nn(Cc4ccc(Cl)cc4)c3C)no2)c1,i,i,44.4,i,i,i,86.9,LYPLA2 ABPP=i
O=C(N/N=C/c1c[nH]c2ccccc12)c1ccccc1,i,i,i,i,i,i,nt,
O=C(CN1C(=O)S/C(=C\c2ccc(O)cc2)C1=O)c1ccccc1,i,i,35,i,i,i,33,
O=C(O)CCCC(=O)Nc1ccc(Br)cc1,i,i,i,i,i,i,nt,
Cc1onc(-c2ccccc2Cl)c1C(=O)Nc1nnc(-c2ccc(F)cc2)s1,i,i,52.8,i,i,i,i,
O=C(c1ccc(F)cc1)C1CCN(CCn2c(=S)[nH]c3ccccc3c2=O)CC1,nt,i,27,nt,nt,i,28,
COc1ccc(-c2cc(C(F)(F)F)n3nc(C(=O)N4CCCC4)cc3n2)cc1,i,i,i,i,i,i,nt,
COc1ccc(/C=N/NC(=O)c2cccnc2)cc1CN1CCOCC1,i,i,i,i,i,i,nt,
O=[N+]([O-])c1ccc(-c2nc(Nc3ccc(O)cc3)c3ccccc3n2)cc1,i,nt,nt,i,i,nt,nt,
COc1ccc(N(C(=O)c2ccco2)C(C(=O)NC2CCCCC2)c2ccccc2)cc1 (stereo unspecified),i,i,i,i,i,i,nt,
COc1ccc(NS(=O)(=O)c2ccc3c(c2)N(C(C)=O)CCS3)cc1,i,i,i,i,i,i,nt,
O=C(NCc1ccc(N2CCCC2=O)cc1)c1ccc(F)cc1,i,i,i,i,i,i,nt,
O=C(c1ccc([N+](=O)[O-])cc1)N1CCOC12CCN(c1ncc(C(F)(F)F)cc1Cl)CC2,i,i,38.1,i,i,i,56.7,LYPLA2 ABPP=i
CCCOc1ccc(N2C(=O)CC(N3CCN(c4ccc([N+](=O)[O-])cc4)CC3)C2=O)cc1 (stereo unspecified),i,i,35,i,i,i,36,
Cc1ccc(C(=O)N2CCCC(N3CCN(c4cccc(C(F)(F)F)c4)CC3)C2)s1 (stereo unspecified),i,i,42,i,i,i,39,
O=C(c1cc2cc(Cl)ccc2o1)N1CCCCCC1,i,nt,nt,i,i,nt,nt,
